{
  "source": "PubChem BioAssay (EPA / NIEHS)",
  "note": "Calls of active or inactive are those of the source. The calls were made as follows: active = hit-call score of the fitted dose curve at least 0.9, where 1 is the maximum; inactive = score below 0.9.",
  "data": [
    {"read-out": "TIMP1, TIMP1 (gene 7076)", "assay": "LTEA_HepaRG_TIMP1: Life Technologies and Expression Analysis (LTEA) Assay for TIMP1 using HepaRG (AID 2283534);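 as to outcome: TaqMan qRT-PCR signal normalized to ACTB GAPDH and POLR2A housekeeping genes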", "conditions": "mRNA level, 48 h; actives raise or lower the signal", "experimental": "LTEA_HepaRG is a cell based, multiplexed-readout assay that uses HepaRG, a human liver cell line, with measurements taken at 48 hours after chemical dosing on a 96-well plate.LTEA_HepaRG_TIMP1 is one of 102 assay component(s) measured in the LTEA HepaRG cell culture assay. It is a marker of Cell proliferation, survival, death.Data from the assay component LTEA_HepaRG_TIMP1 was analyzed into 1 endpoint. This assay endpoint, LTEA_HepaRG_TIMP1, was analyzed with bidirectional fitting relative to DMSO as the negative control and baseline of activity. Using a type of inducible reporter, measures of mRNA induction for gain or loss-of-signal activity can be used to understand regulation of transcription factor activity. To generalize the intended target to other relatable targets, this assay endpoint is annotated to the protease inhibitor intended target family, where the subfamily is metalloproteinase inhibitor.\nA total of 1060 chemcials from the ToxCast library were tested in eight-point concentration-response experiments. Cell culture and cytotoxicity assays were conducted at Thermo Fisher Scientific's Custom Services facility (Madison, WI). A single lot of human HepaRG cells (Thermo Fisher Scientific, Frederick, MD) was used for the cell culture experiments. 96-well format collagen type I coated plates of human HepaRG cells were prepared using established methods. Briefly, cryopreserved HepaRG cells were thawed, plated at a density of approximately 100,000 cells/well in HepaRG Thaw, Plate, and General Purpose media (HPRG770, Thermo Fisher Scientific), and incubated for 48 hours. 0.5% DMSO was selected as vehicle control to balance the requisite need of DMSO in HepaRG cultures to maintain differentiation (for example, baseline metabolism, proportions of hepatocytes vs. cholangiocytes), while enabling further hepatic receptor pathway activation (for example, PXR and CAR) in response to chemical exposure. 48 hours after plating, the culture medium was replaced with HepaRG Serum-Free Incudtion Media. Cells were exposed to each test chemical in duplicate and maintained in CO2 incubators for another 48 hours. Chemical plates were thawed to room temperature and 200x concentrations of treatment groups were prepared. 8-point conentration-reponse curves were made with the highest exposure at 100 uM, followed by half-log dilutions, all in 0.5% DMSO. Each test plate contained variouse controls, induction positive controls (1mM phenobarbital), cytotoxicity positive controls ([…] aflatoxin B1), vehicle controls (0.5% DMSO), and total lysis controls (0.5% DMSO). Cell morphology images were taken using an Essen IncuCyte FLR automated microscope, with six 96-well plates imaged in about 24 minutes. Images were captured and exported and JPEG files. Spent culture media was transfered to black-well plates for the LDH assay, and remaining media was sorted at -80 C for later use. Cells were treated with RLT buffer and frozen until shipped for gene expression analysis. Total RNA was isolated from the cell suspension in 75 uL of Buffer RLT (Qiagen, Germantown, MD 20874) by Quintiles/Expression Analysis (Durham, NC) using a custom isolation procedure. Total RNA from each plate well was transferred to a preamplification plate. Fluidigm's 96.96 Dynamic ArrayTM (Fluidigm, Amsterdam, the Netherlands) technology was used for gene expression analyses by quantitative reverse transcription polymerase chain reaction (qRT-PCR, performed by Quintiles/Expression Analysis, Durham, NC)89. Standard TaqManTM Assays (Applied Biosystems/ThermoFisher Scientific, Foster City, CA) were used to assess the expression of 93 genes selected based on their selectivity and sensitivity to important hepatic receptors known to be modulated by environmental chemicals; importance in human hepatocyte functionality; and hepatotoxicity. […]", "values": [
      {"smiles": "Clc1cc(Cl)c2c(c1)N=C1CCCCCN1C2", "outcome": "inactive"},
      {"smiles": "CCN(Cc1cccc(S(=O)(=O)O)c1)c1ccc(C(=C2C=CC(=[N+](CC)Cc3cccc(S(=O)(=O)O)c3)C=C2)c2ccccc2S(=O)(=O)[O-])cc1", "outcome": "inactive"},
      {"smiles": "COc1ccc2cc(S(=O)(=O)N[C@H](CC(=O)N[C@H](Cc3ccc(CN4[C@H](C)CCC[C@@H]4C)cc3)C(=O)N(C)C(C)C)c3ccc4c(c3)OCO4)ccc2c1", "AC50": "30.8 µM (active)"},
      {"smiles": "CN1C(=O)CC[C@H]1c1cccnc1", "outcome": "inactive"},
      {"smiles": "O=C1c2ccccc2C(=O)N1CCc1noc(-c2ccc(CN3CCCCCC3)s2)n1", "outcome": "inactive"},
      {"smiles": "c1ccc2n[nH]nc2c1", "outcome": "inactive"},
      {"smiles": "CCCCCCCCOc1ccc(C(=O)c2ccccc2)c(O)c1", "outcome": "inactive"},
      {"smiles": "O=c1ccc2ccccc2o1", "outcome": "inactive"},
      {"smiles": "Cc1occc1C(=O)Nc1ccc(C(=O)N2CCC(F)(F)/C(=C\\C(=O)N3CCC(N4CCCCC4)CC3)c3ccccc32)cc1", "outcome": "inactive"},
      {"smiles": "O=C(O)c1ccccc1-n1cc(C(=O)O)c(=O)c2cc(Nc3c(F)cc(F)cc3Cl)c(Cl)cc21", "outcome": "inactive"},
      {"smiles": "C[C@]12CC[C@@H]3c4ccc(O)cc4CC[C@H]3[C@@H]1CCC2=O", "outcome": "inactive"},
      {"smiles": "CC/C(=C(/CC)c1ccc(O)cc1)c1ccc(O)cc1", "outcome": "inactive"},
      {"smiles": "c1ccc(C[n+]2cccc3ccccc32)cc1", "outcome": "inactive"},
      {"smiles": "OCCO", "outcome": "inactive"},
      {"smiles": "O=C=NCCCCCCN=C=O", "outcome": "inactive"},
      {"smiles": "O=C(O)Cn1c(=O)n(Cc2ccc(Br)cc2F)c(=O)c2ccc(Cl)cc21", "outcome": "inactive"},
      {"smiles": "O=c1[nH]sc2ccccc12", "outcome": "inactive"},
      {"smiles": "O=CCCCC=O", "outcome": "inactive"},
      {"smiles": "O=C(O)Cc1cc(I)c(Oc2ccc(O)c(I)c2)c(I)c1", "outcome": "inactive"},
      {"smiles": "NCc1cccc(C2CCN(C(=O)c3ccc(C#Cc4ccccc4F)o3)CC2)c1", "AC50": "85.9 µM (active)"},
      {"smiles": "COCC(C)OCC(C)OCC(C)O", "note": "(stereo not given)", "outcome": "inactive"},
      {"smiles": "CCCCCCCC[Si](OCC)(OCC)OCC", "outcome": "inactive"},
      {"smiles": "O=C(Nc1ccc(Cl)cc1)Nc1ccc(Cl)c(Cl)c1", "AC50": "16 µM (active)"},
      {"smiles": "CO[C@H]1/C=C/O[C@@]2(C)Oc3c(C)c(O)c4c(O)c(c(/C=N/N5CCN(C)CC5)c(O)c4c3C2=O)NC(=O)/C(C)=C\\C=C\\[C@H](C)[C@H](O)[C@@H](C)[C@@H](O)[C@@H](C)[C@H](OC(C)=O)[C@@H]1C", "outcome": "inactive"},
      {"smiles": "CN(C)C(=O)C1(N2CCCCC2)CCN(CC[C@@]2(c3ccc(Cl)c(Cl)c3)CN(C(=O)c3ccccc3)CCO2)CC1", "AC50": "17.4 µM (active)"},
      {"smiles": "CCCCOC(=O)CC(CC(=O)OCCCC)(OC(C)=O)C(=O)OCCCC", "outcome": "inactive"},
      {"smiles": "C[C@]12CC[C@@H]3c4ccc(O)cc4CC[C@H]3[C@@H]1CC[C@H]2O", "outcome": "inactive"},
      {"smiles": "CN(C[C@@H](CC[N+]12CCC(C3CCCCC3)(CC1)CC2)c1ccc(Cl)c(Cl)c1)C(=O)c1cc(C(F)(F)F)cc(C(F)(F)F)c1", "AC50": "68.7 µM (active)"},
      {"smiles": "OC12N=C(c3ccccc3)SC1Cc1cc(Cl)ccc12", "note": "(stereo not given)", "outcome": "inactive"},
      {"smiles": "Cc1oc2c(NC(=O)c3c(Cl)cccc3Cl)cccc2c1C(C)(C)O", "outcome": "inactive"},
      {"smiles": "CCCC(=O)OCCC(C)C", "outcome": "inactive"},
      {"smiles": "Clc1ccccc1C(c1ccccc1)(c1ccccc1)n1ccnc1", "outcome": "inactive"},
      {"smiles": "CCCCOC(=O)c1ccc(O)cc1", "outcome": "inactive"},
      {"smiles": "CC(O)CC(C)(C)O", "note": "(stereo not given)", "outcome": "inactive"},
      {"smiles": "Cc1cc(F)ccc1-c1cc(N2CC[C@@H](O)[C@H]2CO)ncc1N(C)C(=O)C(C)(C)c1cc(C(F)(F)F)cc(C(F)(F)F)c1", "outcome": "inactive"},
      {"smiles": "CCCCCCCCOC(=O)c1cc(O)c(O)c(O)c1", "outcome": "inactive"},
      {"smiles": "CCN(CC)C(=O)c1cc(S(=O)(=O)Cc2ccccc2)c(N2CCC(c3ccccc3)CC2)cc1N(CC)CCN(C)C", "outcome": "inactive"},
      {"smiles": "Cc1c2ccccc2c(C)c2c1ccc1ccccc12", "outcome": "inactive"},
      {"smiles": "c1ccc2ccccc2c1", "outcome": "inactive"},
      {"smiles": "Cc1cc2c(cc1C(F)(F)F)N(C(=O)Nc1ccc(Oc3cccnc3C)nc1)CC2", "AC50": "83 µM (active)"}
    ]}
  ]
}
